From PubChem BioAssay (NCATS) come the findings set out here.

Structures are written as SMILES. Where “and” joins values, the source holds several entries; their conditions need not be identical. Equal values may be shown once. Results filed as inconclusive are left out. Where a structure was tested more than once in an assay, its records may differ in their call. Calls of active or inactive are those of the source. Unless noted, calls follow the shape of the dose curve; as a rule, active = well fitted curve in the direction sought with a large enough effect; inconclusive = small, poorly fitted or top-dose-only effect, or another doubt; inactive = no such curve, though single readings can be large; an effect the other way counts as inactive or inconclusive.

A short description of experiment [1]: qHTS assay for small molecule activators of the p53 signaling pathway (AID 651743; active = well fitted activation curve with a large enough effect in the signal ratio, not every such curve was filed as active; the % refers to the signal ratio; also: potency is read from the fitted curve at half-maximal effect; as to activation: % of control where 0% means no effect). Conditions: HCT-116 p53RE-bla, beta-lactamase FRET ratio, 16 h; activation: stronger effect = higher value. In a few lines: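 p53RE-bla HCT-116 cells carrying a beta-lactamase reporter under p53 response elements were exposed to compounds for 16 hours at 37 C. Reporter activity read as fluorescence after 2 hours at room temperature with LiveBLAzer B/G FRET substrate.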
A general note: qHTS replaces the single test concentration by a dilution series.

Experiment [2] can be described thus: qHTS assay for small molecule activators of the nuclear factor-kappa B (NF-kB) signaling pathway (AID 651749; active = well fitted activation curve with a large enough effect in the signal ratio; the % refers to the signal ratio; also: % of control where 0% means no effect). Conditions: NF-kB-bla ME-180 cells, beta-lactamase FRET ratio, 16 h; stronger effect = higher value. In a few lines: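 NF-kB-bla ME-180 cells carrying a beta-lactamase reporter under an NF-kB response element, 2,000 cells/well, exposed to compound for 16 hr at 37C; FRET-based beta-lactamase fluorescence read-out of pathway activation.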

Experiment [3] is described as follows: qHTS assay for environmental chemicals that activate the Aryl hydrocarbon Receptor (AhR) signaling pathway (AID 651777). Also: nearly all actives have a fitted effect of over 15% in size. Also: potency is read from the fitted curve at half-maximal effect. As to activation: % of control where 0% means no effect. Conditions: 1A2-DRE human hepatoma cells, luciferase, 24 h; activation: stronger effect = higher value. A digest of the protocol:
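Following a 24 hr incubation with test chemicals at 37 C and 5% CO2, 1A2-DRE human hepatoma cells received One-Glo reagent; after 30 min at room temperature, luciferase output reflected CYP1A2 induction via AhR.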

For experiment [4], the target named is Peroxisome proliferator-activated receptor alpha (Homo sapiens) (UniProt Q07869). In words: qHTS assay for small molecule agonists of the peroxisome proliferator-activated receptor alpha (PPARalpha) signaling pathway (AID 651778). Also: % of control where 0% means no effect. Particulars: PathHunter PPARalpha complementation, chemiluminescence, 6 h; stronger effect = higher value. In a few lines: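 Enzyme-fragment complementation assay in which ligand-bound PPARalpha translocates and forms an active enzyme that generates chemiluminescence. Cells were plated overnight, exposed to compound for 6 hr at 37 C, and then given detection reagent for 60 min at room temperature.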

Experiment [5] in a line: Cell Proliferation Assay against the TMD8 Cell Line (AID 651645).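 Also: cells exposed to compound for 48 h before reading.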 Conditions: TMD8 DLBCL cell line proliferation/viability; at 46.1 µM (top of the series). A digest of the protocol: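 Cell viability of the ABC DLBCL line TMD8 is measured by CellTiter-Glo luminescence following a 48-hour incubation with compound. Percent activity uses DMSO as 100% and 9.2 uM bortezomib (final) as 0%.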

The nature of experiment [6]: Cell Proliferation Assay against the HBL1 Cell Line (AID 651646).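 Also: cells exposed to compound for 48 h before reading.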 Conditions: HBL1 DLBCL cells; at 46.1 µM (top of the series). A digest of the protocol:
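HBL1 ABC DLBCL cells, 500/well in RPMI with 5% FBS, treated for 48 h at 37C. Viability read by CellTiter-Glo luminescence, normalized to DMSO as 100% and 9.2 uM bortezomib as 0%.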

A short description of experiment [7]: Cell Proliferation Assay against the TMD8 Cell Line (Caspase readout at 16 hrs) (AID 651712). Also: potency is read from the fitted curve at half-maximal effect. Particulars: TMD8 lymphoma cells, caspase activation luminescence. In a few lines:
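TMD8 cells in RPMI with 5% FBS were treated with compound for 16 h at 37 C, then caspase 3/7 activation was read by Caspase-Glo luminescence. Percent activity was scaled to DMSO (0%) and 9.2 uM bortezomib final (100%).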

Experiment [8] can be described thus: Cell Proliferation Assay against the TMD8 Cell Line (Caspase readout at 8 hrs) (AID 651713). Also: potency is read from the fitted curve at half-maximal effect. Conditions: TMD8 lymphoma cells, caspase activation luminescence. A digest of the protocol:
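Seed log-phase TMD8 cells, add compound by pin tool, incubate 8 h at 37C under 5% CO2, equilibrate to room temperature, add Caspase-Glo, wait 15 min, read luminescence; percent activity uses DMSO and 9.2 uM bortezomib controls.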

The target of experiment [9] is Tyrosine-protein kinase Yes (Homo sapiens) (UniProt P07947). In words: qHTS for small molecule inhibitors of Yes1 kinase: Primary Screen (AID 686947).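 Also: plate controls were DMSO with enzyme for no effect and no-enzyme DMSO wells for full effect; nearly all actives have a fitted effect of over 60% in size.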 In a few lines:
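Yes1 (4 nM) preincubated 20 min with compound, then 60 min room-temperature reaction with 0.1 mM ATP and 0.3 mg/mL poly(E4Y) in pH 7.5 Tris, 10 mM MgCl2. ADP measured by ADP-Glo luminescence, normalised to enzyme/no-enzyme controls.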

The nature of experiment [10]: qHTS for small molecule inhibitors of Yes1 kinase: Counter Assay (AID 686950).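 Also: no kinase present so only ADP-Glo detection of a fixed ADP amount is tested; luminescence from ADP-Glo reporting ADP in a fixed ATP and ADP mixture; 0% = DMSO wells with ATP plus ADP and -100% = ATP-only wells without ADP.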 A digest of the protocol:
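Enzyme-free detection counter-screen: compounds preincubated 20 min in buffer, then 0.08 mM ATP plus 0.02 mM ADP added for 60 min at room temperature; ADP-Glo luminescence. Buffer 50 mM Tris pH 7.5, 10 mM MgCl2, 150 mM NaCl; normalized to ATP+ADP and ATP-only controls.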

Experiment [11] in a line: qHTS assay for small molecule agonists of the antioxidant response element (ARE) signaling pathway (AID 651741; active = well fitted activation curve with a large enough effect in the signal ratio; the % refers to the signal ratio; also: potency is read from the fitted curve at half-maximal effect; as to activation: % of control where 0% means no effect). A digest of the protocol: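 CellSensor ARE-bla HepG2 cells (2,000/well) carrying ARE-driven beta-lactamase, exposed 16 h at 37 C. LiveBLAzer B/G FRET substrate added for 2 h at room temperature; fluorescence intensity read.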
Experiment [12] addresses Nuclear receptor ROR-gamma (Homo sapiens) (UniProt P51449). Kind of experiment: qHTS assay for small molecule antagonists of the retinoid-related orphan receptor gamma (ROR-gamma) signaling pathway (AID 651802).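 Also: CHO cells with doxycycline-induced ROR-gamma expression; luciferase reporter luminescence driven by ROR response element; % is scaled to controls: 0 for no effect and ±100 for the full control effect; nearly all actives have a fitted effect of over 60% in size.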 In a few lines:
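CHO, TET-inducible ROR + RORE-LUC reporter, 1536-well qHTS. Compound pinned, doxycycline added, 16hr 37C/5% CO2. ONE-Glo, 30 min RT, luminescence; signal drop scored as antagonism.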

A short description of experiment [13]: qHTS assay for small molecule disruptors of the mitochondrial membrane potential - 1 hr assay (AID 651754; calls by dose curve; also: nearly all actives have a fitted effect of over 35% in size; also: potency is read from the fitted curve at half-maximal effect). A digest of the protocol:
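HepG2, 2,000 cells/well, overnight attachment; cpd or DMSO 1 hr, 37C/5% CO2; Mito-MPS dye 30 min, 37C; fluorescence monomer (490/535) and aggregate (540/590).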

Experiment [14] in a line: qHTS assay for small molecule disruptors of the mitochondrial membrane potential - 5 hr assay (AID 651755; calls by dose curve; also: nearly all actives have a fitted effect of over 40% in size; also: potency is read from the fitted curve at half-maximal effect). A digest of the protocol:
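HepG2 cells (2,000/well), attached overnight, exposed to compound 5 hr at 37C, then Mito-MPS dye 30 min. Fluorescence read for monomers (490/535 nm) and aggregates (540/590 nm).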

Experiment [15] in a line: qHTS assay to identify small molecules that stimulate interleukin-8 (IL-8) secretion (AID 651758; active = well fitted activation curve with a large enough effect in the signal ratio; the % refers to the signal ratio; also: 0% is about no effect). In a few lines: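 THP-1 cells (2000/well) exposed to compound 16 h at 37 C; secreted IL-8 then detected by HTRF with cryptate- and XL665-labelled anti-IL-8 antibody pair after 1-3 h at room temperature.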

Sequence of Nuclear receptor ROR-gamma (Homo sapiens) (P51449 whole entry, looked up): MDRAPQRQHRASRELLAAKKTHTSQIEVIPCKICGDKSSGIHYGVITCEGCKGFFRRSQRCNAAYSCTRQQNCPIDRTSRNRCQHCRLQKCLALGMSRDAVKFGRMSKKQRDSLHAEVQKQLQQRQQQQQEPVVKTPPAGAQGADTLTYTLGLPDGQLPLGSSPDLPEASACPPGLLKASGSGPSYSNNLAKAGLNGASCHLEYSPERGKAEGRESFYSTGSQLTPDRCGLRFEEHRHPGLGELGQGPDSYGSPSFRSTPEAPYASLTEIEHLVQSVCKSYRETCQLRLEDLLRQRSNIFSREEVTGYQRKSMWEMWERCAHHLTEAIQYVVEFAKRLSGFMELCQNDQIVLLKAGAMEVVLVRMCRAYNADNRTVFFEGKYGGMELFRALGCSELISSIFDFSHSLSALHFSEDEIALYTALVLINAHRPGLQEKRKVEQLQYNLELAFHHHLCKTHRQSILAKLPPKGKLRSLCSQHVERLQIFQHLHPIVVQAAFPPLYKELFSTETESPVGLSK
Sequence of Peroxisome proliferator-activated receptor alpha (Homo sapiens) (Q07869 whole entry, looked up, the tested form may be a part): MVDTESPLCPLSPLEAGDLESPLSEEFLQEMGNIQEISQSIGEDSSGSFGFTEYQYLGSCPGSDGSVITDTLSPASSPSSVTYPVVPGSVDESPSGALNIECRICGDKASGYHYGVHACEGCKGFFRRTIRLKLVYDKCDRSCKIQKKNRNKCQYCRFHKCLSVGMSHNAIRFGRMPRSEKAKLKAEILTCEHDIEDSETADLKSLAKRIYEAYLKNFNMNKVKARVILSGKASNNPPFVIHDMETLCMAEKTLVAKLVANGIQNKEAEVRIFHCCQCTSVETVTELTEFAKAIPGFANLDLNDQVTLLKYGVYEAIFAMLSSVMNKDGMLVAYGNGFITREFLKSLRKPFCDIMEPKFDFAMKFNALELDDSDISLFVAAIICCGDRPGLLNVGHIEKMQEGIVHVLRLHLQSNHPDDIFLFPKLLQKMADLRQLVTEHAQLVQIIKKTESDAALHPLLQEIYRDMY
Sequence of Tyrosine-protein kinase Yes (Homo sapiens) (P07947 whole entry, looked up): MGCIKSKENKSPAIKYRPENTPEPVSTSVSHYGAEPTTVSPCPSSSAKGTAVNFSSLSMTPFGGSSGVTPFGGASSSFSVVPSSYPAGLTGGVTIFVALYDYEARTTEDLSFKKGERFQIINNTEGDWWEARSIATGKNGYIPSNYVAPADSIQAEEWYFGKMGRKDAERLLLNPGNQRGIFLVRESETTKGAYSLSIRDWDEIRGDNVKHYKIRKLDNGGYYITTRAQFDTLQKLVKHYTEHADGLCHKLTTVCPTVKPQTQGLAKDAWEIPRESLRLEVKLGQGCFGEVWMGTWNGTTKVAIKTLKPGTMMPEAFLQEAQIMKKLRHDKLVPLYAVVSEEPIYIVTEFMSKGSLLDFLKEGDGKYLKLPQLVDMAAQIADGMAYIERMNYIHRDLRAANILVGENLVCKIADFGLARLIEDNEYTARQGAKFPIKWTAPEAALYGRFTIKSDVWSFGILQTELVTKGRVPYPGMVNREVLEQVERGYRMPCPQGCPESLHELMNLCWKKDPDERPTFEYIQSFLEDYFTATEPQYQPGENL

Take `CC(C)(c1ccc(O)cc1)c1ccc(O)cc1`: the activation in experiment [1] was -1.88% (inactive) and -5.31% (inactive) and -3.08% (inactive); in experiment [2] it was -0.409% (inactive) and -2.36% (inactive) and -2.41% (inactive); in [3], 3.05% (inactive) and 4.15% (inactive) and 3.72% (inactive). In [4], the max response is -6.65% (inactive) and -3.38% (inactive) and -3.11% (inactive).

Consider `C[C@@H](O[C@H]1OCCN(Cc2n[nH]c(=O)[nH]2)[C@H]1c1ccc(F)cc1)c1cc(C(F)(F)F)cc(C(F)(F)F)c1`, for which, in [5], the viability (% of control) worked out at 8.07%. Besides, the viability, percent of control in [6] came out at 8.93%. The Potency is 11.8 µM (active) in experiment [7] and 33.2 µM (active) in [8]. For the same compound, in experiment [9], the Potency entry is “inactive”. Also, in experiment [10], the compound was classed as inactive.

In the case of `C1=CC2C3C=CC(C3)C2C1` (centres undefined), the Potency entry in [11] and in [12] was “inactive” each time. The activation was -1.4% (inactive) in experiment [1], -1.05% (inactive) in experiment [2] and 0.971% (inactive) in experiment [3]. Also, the max response in experiment [4] was -3.12% (inactive).

`OCCOCCN1CCN(C(c2ccccc2)c2ccc(Cl)cc2)CC1` (centres undefined): in experiment [11], the Potency entry is “inactive”. Moreover, the activation in experiment [1] is -1.54% (inactive). The max response in experiment [4] is -2.06% (inactive).

Take `CC(=O)OC/C=C(C)/C=C/C=C(C)/C=C/C1=C(C)CCCC1(C)C`: the Potency in experiment [11] is 42.2 µM (active) and 54.5 µM (active). Also, the activation in [1] is -8.23% (inactive) and -2.69% (inactive); in experiment [2], -1.82% (inactive) and 0.334% (inactive); in experiment [3] it was -0.036% (inactive) and -0.475% (inactive). The Potency result in experiment [13], in experiment [14] and in experiment [12] was “inactive” each time. In [4], the max response is -6.94% (inactive) and -1.56% (inactive).

Turning to `Nc1cccc2c(N)cccc12`, the activation in experiment [1] is -3.42% (inactive) and 1.45% (inactive); in [2] it was -0.416% (inactive) and 0.0033% (inactive). In addition, the max response in experiment [4] was -0.422% (inactive) and -2.29% (inactive).

As for `COC(=O)c1c(Cl)c(Cl)c(C(=O)OC)c(Cl)c1Cl`, the Potency in experiment [11] is 54.5 µM (active). In addition, the activation in experiment [1] was 1.22% (inactive); in experiment [2], 0.623% (inactive); in [3] it was 0.102% (inactive). Besides, the max response in experiment [4] was -0.617% (inactive).

For the compound `OCc1c[nH]c2ccccc12`, the Potency in experiment [11] is 66.8 µM (active). For the same compound, the activation in [1] was -1.58% (inactive); in experiment [2] it was -1.28% (inactive); in [3], 2.25% (inactive). Further, the Potency result in experiment [13] and in [14] was “inactive” throughout. In [4], the max response was -6.59% (inactive).

Turning to `CCCCC(CC)COC(=O)c1ccccc1C(=O)O` (centres undefined), the activation in experiment [1] is -2.67% (inactive) and -0.261% (inactive). Besides, the Potency result in experiment [13], in experiment [14] and in [12] was “inactive” throughout. The outcome in experiment [15] was inactive.

As to `Nc1c2ccccc2nc2ccccc12`, the Potency in experiment [11] was 10.6 µM (active); in experiment [1], 11.2 µM (active); in experiment [13], 9.44 µM (active); in [14], 15 µM (active). Further, the max response in [4] was -4.95% (inactive).

As for `O=C(NO)c1ccccc1`, the activation in experiment [1] was 3.57% (inactive); in experiment [2], 0.132% (inactive); in experiment [3] it was -0.612% (inactive). For the same compound, the outcome in experiment [15] was inactive. Further, in experiment [4], the max response is -0.429% (inactive). The Potency result in experiment [12] is “inactive”.

Consider `O=C(c1ccccc1)c1ccccc1`, for which the activation in experiment [1] was -6.89% (inactive) and 0.517% (inactive); in experiment [3], -0.735% (inactive) and 18.8% (inactive). Also, the Potency entry in experiment [13] and in experiment [14] was “inactive” in each case. Also, the max response in [4] is -0.839% (inactive) and -0.419% (inactive).

As to `Cc1ccc(O)cc1`, the activation was -3.91% (inactive) in experiment [1] and -0.225% (inactive) in [2]. The Potency entry in experiment [13] and in experiment [14] was “inactive” in each case. Moreover, the max response in [4] was -0.0678% (inactive).

`Cc1cc(C(C)(C)C)c(O)c(C(C)(C)C)c1`: the Potency entry in experiment [11] was “inactive”. For the same compound, the activation in experiment [1] is -3.94% (inactive) and -1.07% (inactive); in [2] it was -0.477% (inactive); in experiment [3] it was 0.771% (inactive) and -0.0452% (inactive). The max response in [4] is 0.589% (inactive).

For the compound `O=C(Oc1ccccc1)c1ccccc1O`, the Potency entry in experiment [11] and in experiment [12] was “inactive” in each case. The activation in experiment [3] was -0.0038% (inactive) and 1.61% (inactive). Further, in experiment [4], the max response is 7.82% (inactive) and -2.96% (inactive).

For `c1ccc2occc2c1`, the activation is -0.261% (inactive) and -6.48% (inactive) and -3.89% (inactive) in experiment [1]; -0.808% (inactive) and 0.0616% (inactive) and -0.684% (inactive) in experiment [2]; 2.4% (inactive) in [3]. The Potency entry in experiment [13], in experiment [14] and in [12] was “inactive” in each case. Further, in experiment [3], the Potency was 1.26 mM (active) and 25.1 µM (active). Further, the max response in experiment [4] was 0.199% (inactive) and 3.33% (inactive) and -1.19% (inactive).

In the case of `Nc1ccc(O)cc1`, in [11], the Potency was 26.6 µM (active). In experiment [4], the max response is -0.783% (inactive).

Regarding `CC(C)C(C)(C)C(C)(C)C(C)(C)S`, the Potency entry in experiment [11] and in [12] was “inactive” each time. For the same compound, the activation was 1.86% (inactive) and -1.44% (inactive) in experiment [1]; -1.05% (inactive) and -0.196% (inactive) in experiment [2]; 1.1% (inactive) and 1.7% (inactive) in [3]. The compound was classed as inactive in [15]. Further, in experiment [4], the max response was -3.79% (inactive) and -2.56% (inactive).
